# Hits are enriched below; roughly 10% of the tested compounds scored in any of these assays.
# LMNA splice mod = modulators of lamin A splicing. Potency, µM (highest dose often 46.1 µM), without a hit: at the highest dose ratio change, negative = inhibition, usual class: inhibitors. 200,000 compounds, 0.01% hits. HeLa LMNA splicing GFP/RFP minigene ratio, 48 h. AID 1487; active = well fitted inhibition curve with a large enough effect in the signal ratio, with a control signal flat, not every such curve was filed as active; inconclusive = small, poorly fitted or top-dose-only effect, or effect the other way, or a change in a side signal; the % refers to the signal ratio; also: potency is read from the fitted curve at half-maximal effect
#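 S3 HeLa stable clones carrying a lamin A-EGFP splicing minigene plus DsRed2 were seeded at 600 cells/well in Opti-MEM with 2% FBS, pin-dosed and incubated 48 h at 37°C. Acumen cytometry (488 nm) gave the GFP/RFP total-intensity ratio.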
# PNC inhibitor = blocks assembly of the perinucleolar compartment; PC3M PTB-GFP, PNC prevalence imaging, 16 h; active compounds read low; activity change (PNC), negative = inhibition, % at 10 µM; 140,000 compounds, 3.1% hits;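 active = readout at or below -70, meaning at least 70% loss of cells showing the perinucleolar compartment, a nuclear body marking cancer cells; inconclusive = readout between -30 and a set limit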;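 also: plate controls were DMSO wells for no effect and camptothecin positive control wells for full effect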
#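 Read-out is percentage of cells bearing a perinucleolar compartment, from automated 20x imaging of fixed, Hoechst-stained PC3M PTB-GFP cells. Cells were seeded 4 h, then exposed 16 h to compound (23 nl of library stock) in duplicate plates.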
# 12-hLO inh = inhibitors of human 12-lipoxygenase (ALOX12); P18054; purified 12-hLO, xylenol orange hydroperoxide absorbance; Potency, µM (doses to about 57.1 µM), without a hit: at the highest dose activity change, negative = inhibition, usual class: inhibitors; 150,000 compounds, 0.12% hits; AID 1452; active = well fitted inhibition curve with a large enough effect; inconclusive = small, poorly fitted or top-dose-only effect; also: potency is read from the fitted curve at half-maximal effect; nearly all actives have a fitted effect of over 55% in size
#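 Hydroperoxide formation by human 12-lipoxygenase from 40 uM arachidonic acid was followed colorimetrically via ferric-xylenol orange complex, using the 573/405 nm absorbance ratio. Enzyme concentration was 150 nM, with 30 min reaction at room temperature.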
# HPGD inh = inhibitors of human 15-hydroxyprostaglandin dehydrogenase (HPGD) | P15428 | purified HPGD, NADH fluorescence kinetic, PGE2 substrate | Potency, µM, without a hit: at the highest dose activity change, negative = inhibition, actives largely listed as inhibitors | 150,000 compounds, 4.3% hits; also: potency is read from the fitted curve at half-maximal effect
# Target sequence (P15428 whole entry, looked up): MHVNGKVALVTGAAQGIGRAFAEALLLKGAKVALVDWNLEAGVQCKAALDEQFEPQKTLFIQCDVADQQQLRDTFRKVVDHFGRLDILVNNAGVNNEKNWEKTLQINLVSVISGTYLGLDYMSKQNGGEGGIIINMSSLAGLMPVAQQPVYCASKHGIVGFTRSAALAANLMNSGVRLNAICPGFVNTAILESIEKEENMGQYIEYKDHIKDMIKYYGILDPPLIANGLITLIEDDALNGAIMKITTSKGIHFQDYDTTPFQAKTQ
#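 20 nM HPGD preincubated 15 min at room temperature with compound in 50 mM Tris-HCl pH 8, 0.01% Tween 20. Started with 1 mM NAD+ and 30 uM prostaglandin E2; NADH fluorescence (360/450 nm) read 5 times over 30-s intervals, last minus first.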
# ALDH1A1 inh = inhibitors of human aldehyde dehydrogenase 1A1; Purified ALDH1A1, NADH fluorescence, propionaldehyde substrate; Potency, µM (highest dose often 75.3 µM), for inactives: at the top dose activity, negative = inhibition, most hits filed as inhibitors; 220,000 compounds, 7.3% hits;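 also: potency is read from the fitted curve at half-maximal effect; plate controls were no enzyme wells and a reference inhibitor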
# An asterisk follows results filed as active; ? = inconclusive; · = no result shown; [ ] = dose if it differs, or a comment. Unless noted, calls follow the shape of the dose curve; as a rule, active = well fitted inhibition curve with a large enough effect (not every such curve was filed as active); inconclusive = small, poorly fitted or top-dose-only effect, or another doubt; inactive = no such curve, though single readings can be large or run the other way. Unless noted, % is scaled to controls: 0 for no effect and ±100 for the full control effect.
SMILES,LMNA splice mod,PNC inhibitor,12-hLO inh,HPGD inh,ALDH1A1 inh
COC(=O)c1ccc(CSc2nnnn2Cc2ccccc2)cc1,17%,5,-15%,?,?
Cc1ccc(C(C(=O)Nc2ccc3c(c2)OCO3)N(C)C(=O)/C=C\c2ccc3c(c2)OCO3)cc1 (centres undefined),?,-21,0%,-29%,?
CCOC(=O)c1ccc(N2C(=O)CC(N3CCC(Nc4ccc(F)cc4)CC3)C2=O)cc1 (centres undefined),0%,24,-1%,-15%,3.2µM*
C[C@H](CO)NC(=O)[C@H]1C[C@@H]1[C@H](NP(=O)(c1ccccc1)c1ccccc1)c1ccccc1,·,·,-6%,-7%,2%
CCCCN(C)C(=O)Cn1c(SCC(=O)Nc2ccc(C)c(C)c2)nc2ccccc21,-10%[46 µM],·,·,·,·
O=C(CNc1ccc(Br)cc1)NNC1=NCCC1,?,-113*,2%,-1%,17%
O=c1c(C/C=C/c2ccccc2)c(O)ccn1CCc1c[nH]c2ccccc12,·,·,·,·,40µM*
Cc1cc(=O)[nH]c2nnc(SCc3c(F)cccc3Cl)n12,-1%[46 µM],·,·,·,·
O=C(CCc1ccc(S(=O)(=O)NC2CCCCC2)cc1)NCc1cccnc1,-27%[46 µM],·,·,·,13µM*
O=c1c(Cl)cc(Cl)nn1-c1ccccc1,?,?,-1%,-17%,32µM*
CC(C)(C)CC(=O)NCC(c1ccc2c(c1)OCO2)N1CCOCC1 (centres undefined),3%[46 µM],·,·,·,·
Cc1ccc(C2C(C#N)=C(N)Oc3cc4c(cc32)OCO4)cc1 (centres undefined),?,?,-25%,-22%,?
COc1ccc(NC(=O)CNc2ccc(C#N)cc2)cc1,·,·,·,·,22µM*
CN(C)S(=O)(=O)c1cccc(NC(=O)COC(=O)c2ccc(Br)o2)c1,1%[0.0737 µM],109,0%,0%,3%
CCOc1ccc(C2C([N+](=O)[O-])=C(C)N(C)C(=O)N2C)cc1OC (centres undefined),·,·,·,·,7%
COc1ccc(N2CCSC2C(=O)NN)cc1 (centres undefined),-16%,15,4%,-15%,3.2µM*
CC(=O)Oc1oc(-c2ccccc2)nc1/C=N/c1ccccn1,-3%,13,0%,22µM*,?
CC1CN(C2CCN(S(=O)(=O)c3ccc4ccccc4c3)CC2)CC(C)O1 (centres undefined),0%,11,-28%,·,14µM*
Cc1ccc(NC(=O)CC(C)S(=O)(=O)c2ccc3c(c2)NC(=O)CO3)cc1Cl (centres undefined),-12%[46 µM],·,·,·,·
CCn1c(CSc2nc(C)cc(C)n2)nnc1SCC(=O)Nc1ccccc1,-8%,?,0%,-13%,-5%
O=C(C1CCCN(Cc2cccs2)C1)N1CCCCCC1 (centres undefined),4%,16,-5%,·,-16%
COc1cc2[nH]c(=O)n3nc(-c4ccccc4)nc3c2cc1OC,0%,-100*,3%,?,?
Nc1ncnc2c1ncn2[C@@H]1O[C@H](COP(=O)(O)OP(=O)(O)OP(=O)(O)OP(=O)(O)OC[C@@H]2O[C@H](n3cnc4c(N)ncnc43)[C@@H](O)[C@@H]2O)[C@H](O)[C@H]1O,?,·,·,8%,8%
Cc1ccc(C)c(NC(=S)Nc2cccc3cnccc23)c1,-12%[46 µM],·,·,·,8.9µM*
Cc1ccc(-n2c(SCC(=O)Nc3ccc4c(c3)OCO4)nnc2-c2cccs2)cc1,12%,15,-5%,-30%,-3%
SMILES,LMNA splice mod,PNC inhibitor,12-hLO inh,HPGD inh,ALDH1A1 inh
O=C(CSc1ccc(-c2ccccc2)nn1)N1CCN(c2ccccc2)CC1,-9%,-2,2%,-9%,22µM*
COc1ccc(N2CCN(C(=O)C3Cc4ccccc4N3C(C)=O)CC2)cc1 (centres undefined),0%[46 µM],·,·,·,·
Cc1nn(-c2ccccc2)c(N)c1Sc1ccccc1[N+](=O)[O-],-14%,-5,-4%,-11%,?
CCOC(=O)c1sc2ccccc2c1S(=O)(=O)NCc1ccccc1OC,-8%[46 µM],·,·,·,·
CC(=O)Nc1ccc(NC(=O)C2CCC(CNS(=O)(=O)c3cccc4nsnc34)CC2)cc1 (centres undefined),9%[46 µM],·,·,·,?
Cc1ccccc1NC(=S)NCc1ccccc1,7%,?,-7%,28µM*,2%
CCc1cccc(NC(=O)c2cn3c4c(ccc(Cl)c4c2=O)OC(C)C3)c1 (centres undefined),-23%[46 µM],·,·,·,·
CCOC(=S)N/C(=N\S(=O)(=O)c1ccc(C)cc1)c1ccccc1,-4%,28,-1%,25µM*,14µM*
Cc1ccccc1C(=O)Nc1nnc(SCc2cc(=O)n3ccccc3n2)s1,10%[46 µM],·,·,·,·
Cc1noc(/C=C/c2ccco2)c1S(=O)(=O)N1CCC(C(=O)N2CCc3ccccc3C2)CC1,?,36,-12%,20µM*,?
Cc1nc(SCn2nnc3ccccc3c2=O)nc(C)c1C,?,?,-4%,14µM*,?
COCCCNc1nc(NCc2ccccc2OC)c2cnn(C)c2n1,7%[46 µM],·,·,·,·
Cc1nnc(SCC(=O)NC(C)(C)C)n1NCc1c(F)cccc1Cl,28%[46 µM],·,·,·,-7%
O=C(CCC(=O)Nc1ccc(F)cc1)N/N=C/c1ccncc1,·,·,·,·,3%
COc1ccc(C(=O)N/N=C/c2cc3ccccc3[nH]c2=S)cc1,-6%,-27,18µM*,1.3µM*,1.4µM*
CCCC(=O)Nc1ccc(C(=O)NNC(=O)c2ccccc2Br)cc1,9%,-1,-1%,28µM*,?
CCOC(=O)N1CCN(Cc2ccc(O)c3ncccc23)CC1,?,·,·,·,25µM*
CCc1ccc(-c2cc(C(=O)N/N=C/c3c[nH]c4ccccc34)[nH]n2)cc1,?,·,·,·,-19%
COC(=O)CCC(=O)Nc1ccc(OC)cc1,-11%,-8,9%,-7%,?
Cc1occc1C(=O)NN=C1C2CC3CC(C2)CC1C3,-6%,-100*,-1%,-7%,?
COc1cc(N=C2C(=O)N3c4c(cccc42)C(C)=CC3(C)C)cc(OC)c1,-1%,9,1%,-23%,0.79µM*
CC(=O)N1CCc2cc(C(=O)CN3CCC(C)CC3)ccc21,4%,12,-5%,?,20µM*
Cc1nc(SCC(=O)c2ccc(Cl)s2)c2oc3ccccc3c2n1,22%,-25,0%,2.2µM*,?
O=C1/C(=C/Nc2ccc3c(c2)OCO3)CCc2ccccc21,-1%,7,-26%,25µM*,10µM*
CC(C)(C)c1ccc(C(=O)N2CCC(=O)N(C(COCc3ccccc3)Cc3ccccc3)CC2)cc1 (centres undefined),?,-115*,-9%,-29%,?

# Assay outcomes deposited in PubChem BioAssay by National Center for Advancing Translational Sciences (NCATS).
